# From PubChem BioAssay (NCATS)
# Unmarked numbers belong to inactive results. Inconclusive results are not listed. Active and inactive are the calls of the source. Unless noted, calls follow the shape of the dose curve; as a rule, active = well fitted curve in either direction with a large enough effect (not every such curve was filed as active); inconclusive = small, poorly fitted or top-dose-only effect, or another doubt; inactive = flat fitted curve, though single readings scatter.
# Key:
# [1] = target: Lysosomal acid glucosylceramidase (Homo sapiens) (UniProt P04062); test: Glucocerebrosidase-p2 (AID 348; in the data active = potency below about 10 µM; also: potency is read from the fitted curve at half-maximal effect); details: purified GBA, blue fluorogenic substrate, 40 min
# Chain of Lysosomal acid glucosylceramidase (Homo sapiens) (P04062 whole entry, looked up): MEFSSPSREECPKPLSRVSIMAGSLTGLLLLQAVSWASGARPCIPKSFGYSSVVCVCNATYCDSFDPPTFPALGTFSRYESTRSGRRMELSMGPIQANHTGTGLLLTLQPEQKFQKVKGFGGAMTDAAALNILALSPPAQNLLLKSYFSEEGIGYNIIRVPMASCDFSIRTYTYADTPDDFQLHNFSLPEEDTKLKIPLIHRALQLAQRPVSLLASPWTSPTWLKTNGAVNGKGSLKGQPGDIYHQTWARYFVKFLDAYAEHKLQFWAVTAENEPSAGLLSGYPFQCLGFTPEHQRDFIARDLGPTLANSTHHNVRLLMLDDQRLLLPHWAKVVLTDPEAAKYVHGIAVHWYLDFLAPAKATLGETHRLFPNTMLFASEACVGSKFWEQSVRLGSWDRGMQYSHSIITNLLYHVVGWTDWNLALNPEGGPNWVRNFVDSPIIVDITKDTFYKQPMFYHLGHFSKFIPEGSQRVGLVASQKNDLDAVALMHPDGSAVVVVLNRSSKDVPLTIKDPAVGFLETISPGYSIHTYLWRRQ
# Method in brief: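 Compounds titrated from 0.6 nM upwards against 0.2 nM enzyme in pH 5.9 citric acid/KH2PO4, taurocholate, tween-20; blue fluorogenic substrate 80 uM, 40 min room temperature, stopped and read Ex 365/Em 440 for AC50.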
# [2] = AP1 Signaling Pathway (AID 357); details: ME-180 AP-1-bla reporter, EGF-induced, beta-lactamase ratio, 5 h; at 7.69 µM (top of the series) unless noted; also: % is scaled to controls: 0 for no effect and ±100 for the full control effect
# Method in brief: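 ME-180 cells with beta-lactamase reporter under AP-1 response element, stimulated with EC50 EGF; compounds tested in titration series, 5 h at 37 °C. CCF4 substrate added 2.5 h at room temperature; 460/530 nm emission ratio gave %activity and AC50.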
# [3] = NFAT Signaling Pathway (AID 444); details: Jurkat NFAT-bla M1, carbachol, beta-lactamase ratio, 5 h; at 7.69 µM (top of the series) unless noted;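 also: carbachol stimulus at about its EC50 of 1 µM final; % is scaled to controls: 0 for no effect and ±100 for the full control effect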
# Method in brief: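 Jurkat cells with NFAT-driven β-lactamase reporter and co-expressed M1 receptor, stimulated with carbachol (final 1 uM, ~EC50), compound titration, 5 h at 37 °C. CCF4 loaded 1 h at RT; 460/530 nm ratio gave %activity and AC50.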
# [4] = Stat Signaling Pathway (AID 446); details: ME-180 SIE beta-lactamase reporter, IL-6 stimulated, 5 h; at 7.69 µM (top of the series) unless noted;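 also: ME-180 cervical cancer cells given 40 pM IL-6 alongside compound; SIE-controlled beta-lactamase reporter measured as 460/530 nm FRET emission ratio; % is scaled to controls: 0 for no effect and ±100 for the full control effect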
# Method in brief: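 Screening format detects activators and inhibitors alike: ME-180 SIE-bla cells stimulated at 40 pM IL-6 for 5 hrs with compound, then dual-emission beta-lactamase read at 405 nm excitation.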
# [5] = target: Glucocorticoid receptor (Homo sapiens) (UniProt P04150); test: GR-GFP Redistribution (AID 450;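 active = compounds whose dose series gives a full or clear partial fitted curve of increased nuclear translocation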; also: potency is read from the fitted curve at half-maximal effect); details: U2OS GR-GFP nuclear translocation, laser cytometry, 2 h
# Chain of Glucocorticoid receptor (Homo sapiens) (P04150 whole entry, looked up, the tested form may be a part): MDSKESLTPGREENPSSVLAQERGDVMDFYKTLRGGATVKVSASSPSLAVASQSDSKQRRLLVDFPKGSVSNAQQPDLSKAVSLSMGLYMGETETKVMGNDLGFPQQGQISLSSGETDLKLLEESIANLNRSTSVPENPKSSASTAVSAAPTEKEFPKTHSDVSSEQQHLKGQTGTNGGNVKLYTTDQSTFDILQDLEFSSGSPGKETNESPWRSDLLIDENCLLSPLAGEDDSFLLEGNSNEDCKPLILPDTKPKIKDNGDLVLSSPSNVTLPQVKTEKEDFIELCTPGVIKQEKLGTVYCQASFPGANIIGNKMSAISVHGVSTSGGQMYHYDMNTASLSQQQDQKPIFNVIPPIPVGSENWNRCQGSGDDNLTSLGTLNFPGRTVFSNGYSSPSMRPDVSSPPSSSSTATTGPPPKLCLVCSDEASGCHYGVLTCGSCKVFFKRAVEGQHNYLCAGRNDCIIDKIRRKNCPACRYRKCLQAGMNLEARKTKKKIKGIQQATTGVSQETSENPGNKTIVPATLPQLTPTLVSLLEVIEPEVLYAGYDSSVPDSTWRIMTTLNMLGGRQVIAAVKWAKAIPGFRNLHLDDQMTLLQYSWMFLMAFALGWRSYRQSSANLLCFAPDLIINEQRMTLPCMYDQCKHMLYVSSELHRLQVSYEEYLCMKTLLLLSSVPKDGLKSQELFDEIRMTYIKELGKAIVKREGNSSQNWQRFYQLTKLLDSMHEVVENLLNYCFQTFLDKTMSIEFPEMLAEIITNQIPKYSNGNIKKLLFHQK
# [6] = target: Glucocorticoid receptor (Homo sapiens) (UniProt P04150); test: GR-EFC Redistribution (AID 451; calls by dose curve; also: potency is read from the fitted curve at half-maximal effect); details: CHO-K1 GR-EFC translocation, beta-gal luminescence, 2 h
# Method in brief: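 CHO-K1 cells expressing nuclear EA and GR-ED fragments of b-gal; compounds titrated up to 46 uM final, 2 h at 37 C. GR nuclear translocation read as complemented b-gal luminescence after 1 h RT detection.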
# [7] = target: Mitogen-activated protein kinase 10 (Mus musculus) (UniProt Q61831); test: JNK3 AlphaScreen Assay (AID 530); details: JNK3 lysate, c-Jun phosphorylation; series mostly up to 57.1 µM;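 also: kinase came from lysate of stimulated human HepG2 cells; signal reports phosphorylation of biotinylated GST-cJun 1-79 at Ser73 with 10 µM ATP; % is scaled to controls: 0 for no effect and ±100 for the full control effect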
# Method in brief: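 Pre-activated (IL-1β/TNFα) JNK3 in HepG2 lysates phosphorylates biotin-GST-cJun(1-79), 10 uM ATP; anti-phospho-cJun(Ser73) AlphaScreen read at room temperature, pH 7.6 Tris buffer. Compounds pre-incubated 15 min as titrations.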
# [8] = Primary qHTS for small molecule stabilizers of the endoplasmic reticulum resident proteome: Secreted ER Calcium Modulated Protein (SERCaMP) assay (AID 1508630; active = well fitted curve in the direction sought with a large enough effect; an effect the other way counts as inactive or inconclusive; also: % is scaled to controls: 0 for no effect and ±100 for the full control effect); details: SH-SY5Y GLuc-SERCaMP (Gaussia luciferase released on ER calcium loss) secretion, thapsigargin, luminescence; series mostly up to 38.4 µM
# Method in brief: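 GLuc-SERCaMP-expressing SH-SY5Y cells, pretreated 16 h with compound, are challenged with thapsigargin to empty ER calcium stores; after 4 h, coelenterazine is added directly to the medium and luminescence is imaged.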
# [9] = target: 3',5'-cyclic-AMP phosphodiesterase 4B (Homo sapiens) (UniProt Q07343); test: qHTS Assay for Inhibitors of PDE-IV (AID 607; active = well fitted activation curve with a large enough effect in the main read-out, with a control signal flat, not every such curve was filed as active; also: % of control where 0% means no effect); details: HEK293 ACTOne CNG channel cells, membrane potential fluorescence; series mostly up to 22.9 µM
# Chain of 3',5'-cyclic-AMP phosphodiesterase 4B (Homo sapiens) (Q07343 whole entry, looked up): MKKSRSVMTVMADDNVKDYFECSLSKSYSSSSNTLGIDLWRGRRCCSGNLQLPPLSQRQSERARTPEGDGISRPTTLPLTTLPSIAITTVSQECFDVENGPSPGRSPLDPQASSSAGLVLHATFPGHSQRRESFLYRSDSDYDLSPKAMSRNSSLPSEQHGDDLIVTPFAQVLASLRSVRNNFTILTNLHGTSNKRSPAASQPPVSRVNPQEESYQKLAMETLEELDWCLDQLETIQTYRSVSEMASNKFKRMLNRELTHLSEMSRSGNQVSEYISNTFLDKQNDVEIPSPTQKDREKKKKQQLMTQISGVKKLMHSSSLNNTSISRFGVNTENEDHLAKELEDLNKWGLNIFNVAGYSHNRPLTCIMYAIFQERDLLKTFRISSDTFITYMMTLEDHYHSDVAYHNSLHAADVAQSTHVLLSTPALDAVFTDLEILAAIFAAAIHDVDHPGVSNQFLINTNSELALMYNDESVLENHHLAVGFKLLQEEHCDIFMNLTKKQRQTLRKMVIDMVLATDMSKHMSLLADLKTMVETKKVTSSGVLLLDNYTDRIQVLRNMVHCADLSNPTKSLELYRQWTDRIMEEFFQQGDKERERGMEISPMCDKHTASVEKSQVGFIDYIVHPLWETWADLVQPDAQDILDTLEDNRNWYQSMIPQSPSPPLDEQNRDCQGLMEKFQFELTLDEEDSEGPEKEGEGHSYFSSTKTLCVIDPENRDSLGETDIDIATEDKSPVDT
# Method in brief: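 The readout is membrane depolarisation from a cAMP-sensing CNG channel, detected with a potential dye at ex 535/em 590. Cells were HEK293-derived (endogenous PDE-IV) at 1000 cells/well, titrated up to 22.9 uM final.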
# [10] = target: Cytochrome P450 3A4 (Homo sapiens) (UniProt P08684); test: qHTS Assay for Activators of Cytochrome P450 3A4 (AID 885; active = well fitted curve in the direction sought with a large enough effect; an effect the other way counts as inactive or inconclusive; also: nearly all actives have a fitted effect of over 65% in size; also: potency is read from the fitted curve at half-maximal effect); details: recombinant CYP3A4, Luciferin-PPXE luminescence, 60 min; series mostly up to 57.1 µM
# Chain of Cytochrome P450 3A4 (Homo sapiens) (P08684 whole entry, looked up): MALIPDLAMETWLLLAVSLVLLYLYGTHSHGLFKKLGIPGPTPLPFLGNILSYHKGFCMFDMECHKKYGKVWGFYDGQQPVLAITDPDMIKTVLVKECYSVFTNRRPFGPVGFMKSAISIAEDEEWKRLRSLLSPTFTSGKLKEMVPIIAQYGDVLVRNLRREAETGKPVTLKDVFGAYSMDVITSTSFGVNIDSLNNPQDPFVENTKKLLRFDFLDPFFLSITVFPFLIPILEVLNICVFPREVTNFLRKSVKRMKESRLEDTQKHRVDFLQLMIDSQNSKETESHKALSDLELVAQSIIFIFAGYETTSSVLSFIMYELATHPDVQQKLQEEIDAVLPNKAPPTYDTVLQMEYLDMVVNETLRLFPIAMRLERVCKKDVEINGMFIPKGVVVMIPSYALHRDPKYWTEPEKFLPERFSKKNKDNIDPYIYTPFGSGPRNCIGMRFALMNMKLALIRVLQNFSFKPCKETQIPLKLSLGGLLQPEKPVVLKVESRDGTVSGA
# Method in brief: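 Steps: enzyme/substrate mix dispensed; compound added, 10 min RT; NADPH regeneration solution added, 60 min RT; luciferin detection buffer stops reaction; 20 min later luminescence measured.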
# [11] = qHTS Assay for Identification of Small Molecule Agonists for Hypoxia Response Element Signaling Pathway (AID 914; active = well fitted activation curve with a large enough effect in the signal ratio, with a control signal flat, not every such curve was filed as active; the % refers to the signal ratio; also: % of control where 0% means no effect); details: ME-180 (cervical carcinoma) HRE-bla reporter, beta-lactamase ratio, CoCl2, 17 h; activation: hits give high values
# Method in brief: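 HRE-bla ME-180 assay for agonist-like enhancement of an EC50 CoCl2 stimulus: 17 h at 37 degrees Celsius, CCF4 for 2.5 h, ratiometric 460/530 nm signal converted to %Activity and fitted to AC50.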
# [12] = target: Cytochrome P450 3A4 (Homo sapiens) (UniProt P08684); test: qHTS Assay for Inhibitors and Substrates of Cytochrome P450 3A4 (AID 884; active = well fitted curve in the direction sought with a large enough effect; an effect the other way counts as inactive or inconclusive; also: % is scaled to controls: 0 for no effect and ±100 for the full control effect; nearly all actives have a fitted effect of over 50% in size); details: recombinant CYP3A4, Luciferin-PPXE luminescence; series mostly up to 57.1 µM
# Method in brief: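 20 nM human CYP3A4 with 25 uM Luciferin-PPXE (at KM) in 200 mM KPO4, preincubated 10 min with compound; NADPH regeneration started a 60 min RT reaction. Luciferin detected by luminescence, normalized to 57 uM ketoconazole as full inhibition.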
SMILES,Potency [1],"activity change, negative = inhibition [2]","activity change, negative = inhibition [3]","activity, negative = inhibition [4]",Potency [5],Potency [6],Potency [7],outcome [8],Potency [9],Potency [10],activation [11],Potency [12]
COc1cccc(Cn2c(=O)c(C)nc3cnc(N4CCOCC4)nc32)c1,> 11.4 µM,-24.9%,2.68%,-1.29%,> 9.22 µM,> 46 µM,inactive,inactive,,,,
COc1ccccc1CCn1c(=O)c(C)nc2cncnc21,> 11.4 µM,-13.2%,6.15%,-13.1%,> 9.22 µM,> 46 µM,inactive,inactive,inactive,,,
COc1ccc(C(=O)N2CCC3(CCCN(C(=O)NC(C)C)C3)CC2)cc1,> 11.4 µM,-3.27%,2.69%,0.47%,,> 46 µM,inactive,inactive,inactive,,,
COCCn1c(=O)c(-c2ccc(OC)cc2)nc2cnc(Oc3ccc(OC)cc3)nc21,> 11.4 µM,-20.1%,18%,-7.21%,> 9.22 µM,> 46 µM,inactive,inactive,inactive,,,
COCCn1c(=O)c(-c2ccc(Cl)cc2)nc2cnc(Oc3ccc(OC)cc3)nc21,> 11.4 µM,-18.1%,-1.47%,-2.62%,> 9.22 µM,> 46 µM,inactive,inactive,inactive,,,
O=c1c(-c2ccc(F)cc2)nc2cnc(Nc3ccccc3)nc2n1C1CC1,> 11.4 µM,-14%,-2.3%,-3.65%,> 9.22 µM,> 46 µM,inactive,inactive,inactive,,,
COc1ncc2nc(-c3cc(F)cc(F)c3)c(=O)n(Cc3cccs3)c2n1,> 11.4 µM,14.2%,-10.4%,4.55%,> 9.22 µM,> 46 µM,inactive,inactive,inactive,,,
COCCn1c(=O)cnc2cnc(OCc3ccccc3)nc21,> 11.4 µM,-3.32%,-3.92%,3.06%,> 9.22 µM,> 46 µM,inactive,inactive,inactive,inactive,,
O=c1cnc2cnc(Oc3ccccc3)nc2n1C[C@H]1CCCO1,> 11.4 µM,-19.1%,-3.47%,-8.07%,> 9.22 µM,> 46 µM,inactive,inactive,inactive,,,
COc1cccc(Cn2c(=O)cnc3cnc(N4CCOCC4)nc32)c1,> 11.4 µM,-21.3%,-0.938%,-11%,> 9.22 µM,> 46 µM,inactive,inactive,,,,
O=C(c1cccc(F)c1)N1CCC2(CC1)CN(C(c1ccccc1)c1ccccc1)C2,> 11.4 µM,16.8%,-27.5%,-17.5%,,> 46 µM,inactive,inactive,inactive,,,
COCC(=O)N1CCC2(CCCN(c3ccccn3)C2)CC1,> 11.4 µM,0.674%,-15.3%,11.7%,,> 46 µM,inactive,inactive,inactive,,,
COc1ccc(-c2nc3cnc(OC)nc3n(C3CC3)c2=O)cc1,> 11.4 µM,-14.2%,-0.173%,2.68%,> 9.22 µM,> 46 µM,inactive,inactive,inactive,inactive,,
COCCn1c(=O)c(-c2ccc(F)cc2)nc2cnc(Oc3cccc(Cl)c3)nc21,> 11.4 µM,1.58%,-15.6%,-8.51%,> 9.22 µM,> 46 µM,inactive,inactive,inactive,,,
Cc1nc2cnc(OCc3ccccc3)nc2n(CCC#N)c1=O,> 11.4 µM,2.98%,-3.58%,-1.87%,> 9.22 µM,> 46 µM,inactive,inactive,,inactive,,
COc1ccc(Oc2ncc3nc(C)c(=O)n(C4CC4)c3n2)cc1,> 11.4 µM,-0.17%,-5.38%,-4.78%,> 9.22 µM,> 46 µM,inactive,inactive,inactive,,-6.35%,
N#Cc1ccc(CN2CC3(CCN(C(=O)c4csnn4)CC3)C2)cc1,> 11.4 µM,-0.499%,-22.3%,5.17%,,> 46 µM,inactive,inactive,inactive,,,
CC(=O)N1CCC2(CC1)CCN(C(=O)Nc1cccc(C#N)c1)CC2,> 11.4 µM,4.49%,8.82%,3.47%,,> 46 µM,inactive,inactive,inactive,,,
CS(=O)(=O)N1CCC2(CCCN(Cc3cc(C(F)(F)F)cc(C(F)(F)F)c3)C2)CC1,> 11.4 µM,20%,-14.4%,5.1%,,> 46 µM,inactive,inactive,inactive,,,
O=C(c1cccc(F)c1)N1CCC2(CC1)CN(c1ccccc1)C2,> 11.4 µM,-0.575%,6.14%,-1.57%,,> 46 µM,inactive,inactive,inactive,7.94 µM (active),,inactive
COC(=O)N1CCC2(CCCN(c3ncccn3)C2)CC1,> 11.4 µM,-15%,6.41%,1.72%,,> 46 µM,inactive,inactive,,,12.6%,
COc1ccc(C(=O)N2CCC3(CC2)CCN(c2cccc(-c4ccccc4)c2)CC3)cc1,> 11.4 µM,10.6%,-6.4%,-19%,,> 46 µM,inactive,inactive,inactive,,,
COc1ccc(C(=O)N2CCC[C@@]3(CCN(Cc4nccs4)C3)C2)cc1,> 11.4 µM,-5.52%,-6.27%,-1.52%,,> 46 µM,inactive,inactive,inactive,,,
O=S(=O)(c1ccccc1)N1CCC2(CCN(c3ccccc3)CC2)CC1,> 11.4 µM,6.91%,-1.26%,-14.2%,,> 46 µM,inactive,inactive,inactive,inactive,,
COc1ccc(C(=O)N2CCC3(CCN(Cc4nccs4)CC3)CC2)cc1,> 11.4 µM,-14.6%,-8.01%,-11.9%,,> 46 µM,inactive,inactive,inactive,,,inactive
COc1ccc(C(=O)N2CCC3(CCN(C(=O)Nc4ccccc4)CC3)CC2)cc1,> 11.4 µM,0.785%,6.48%,-6.61%,,> 46 µM,inactive,inactive,inactive,,,
Cc1noc(C)c1C(=O)N1CCC2(CCCN(c3ccccn3)C2)CC1,> 11.4 µM,-4.45%,-10.8%,-8.83%,,> 46 µM,inactive,inactive,inactive,inactive,,
O=C(Nc1ccccc1)N1CCCC2(CCN(C(=O)c3csnn3)CC2)C1,> 11.4 µM,-9.89%,-7.97%,-7.07%,,> 46 µM,inactive,inactive,inactive,,,
O=C(c1ccncc1)N1CCC2(CCCN(c3ccc(-c4ccccc4)cc3)C2)CC1,> 11.4 µM,-6.85%,14.6%,-6.26%,,> 46 µM,inactive,inactive,inactive,,,
O=C(Nc1cccc(F)c1)N1CCCC2(CCN(C(=O)c3csnn3)CC2)C1,> 11.4 µM,-12.3%,-19.5%,-9.38%,,> 46 µM,inactive,inactive,inactive,,,
